In the supplement of paper PMC3545927:
The list shows a part of the results. No count for the full screen is at hand.

B1: HC1454 (peptide)
chain: CAVRVCEKMAAGNASASA
B2: HC2085 (peptide)
chain: CAVVCCSMSLAGNASASA
B3: HC482 (peptide)
chain: CAACNWTRGEAGNASASA
B4: HC57 (peptide)
chain: CATTPYSGSWAGNASASA
B5: HC2092 (peptide)
chain: CAVVCCSMSEAGNASASA
B6: HC286 (peptide)
chain: CAGKLPATQLAGNASASA
B7: FS-2414 (peptide)
chain: CARFKKLADMAGNASASA
B8: FS-2488 (peptide)
chain: CARFKRLACMAGNASASA
B9: FS-2129 (peptide)
chain: CARAQRSPQQAGNASASA
B10: HC684 (peptide)
chain: CALTGRDKNQAGNASASA
B11: FS-1891 (peptide)
chain: CARFKRDPNQAGNASASA
B12: HC1397 (peptide)
chain: CATFDRLQVLAGNASASA
B13: FS-2662 (peptide)
chain: CARFERAIGPAGNASASA
B14: FS-3088 (peptide)
chain: CARSNRFSWMAGNASASA
B15: FS-2489 (peptide)
chain: CARFKRLADMAGNASASA
B16: FS-2610 (peptide)
chain: CARSWRLACEAGNASASA
B17: FS-2249 (peptide)
chain: CAQEKRSVFQAGNASASA
B18: FS-3154 (peptide)
chain: CARFKRAIFQAGNASASA
B19: HC391 (peptide)
chain: CAPLTDFDQGAGNASASA
B20: HC338 (peptide)
chain: CAVLAGIAYFAGNASASA
B21: HC1975 (peptide)
chain: CAEHTTPCSGAGNASASA
B22: HC1849 (peptide)
chain: CATYPCSGSWAGNASASA
B23: FS-2442 (peptide)
chain: CARPWRPAEGAGNASASA
B24: FS-2321 (peptide)
chain: CARYRRWMKNAGNASASA
B25: FS-1810 (peptide)
chain: CARYRRGFIHAGNASASA
B26: FS-2715 (peptide)
chain: CARLRRLAEGAGNASASA
B27: FS-1980 (peptide)
chain: CARYRRVAEGAGNASASA
B28: FS-1942 (peptide)
chain: CARYRRHGTHAGNASASA
B29: FS-1844 (peptide)
chain: CARYRRVITVAGNASASA

Target: furin, P09958
Sequence (P09958 whole entry): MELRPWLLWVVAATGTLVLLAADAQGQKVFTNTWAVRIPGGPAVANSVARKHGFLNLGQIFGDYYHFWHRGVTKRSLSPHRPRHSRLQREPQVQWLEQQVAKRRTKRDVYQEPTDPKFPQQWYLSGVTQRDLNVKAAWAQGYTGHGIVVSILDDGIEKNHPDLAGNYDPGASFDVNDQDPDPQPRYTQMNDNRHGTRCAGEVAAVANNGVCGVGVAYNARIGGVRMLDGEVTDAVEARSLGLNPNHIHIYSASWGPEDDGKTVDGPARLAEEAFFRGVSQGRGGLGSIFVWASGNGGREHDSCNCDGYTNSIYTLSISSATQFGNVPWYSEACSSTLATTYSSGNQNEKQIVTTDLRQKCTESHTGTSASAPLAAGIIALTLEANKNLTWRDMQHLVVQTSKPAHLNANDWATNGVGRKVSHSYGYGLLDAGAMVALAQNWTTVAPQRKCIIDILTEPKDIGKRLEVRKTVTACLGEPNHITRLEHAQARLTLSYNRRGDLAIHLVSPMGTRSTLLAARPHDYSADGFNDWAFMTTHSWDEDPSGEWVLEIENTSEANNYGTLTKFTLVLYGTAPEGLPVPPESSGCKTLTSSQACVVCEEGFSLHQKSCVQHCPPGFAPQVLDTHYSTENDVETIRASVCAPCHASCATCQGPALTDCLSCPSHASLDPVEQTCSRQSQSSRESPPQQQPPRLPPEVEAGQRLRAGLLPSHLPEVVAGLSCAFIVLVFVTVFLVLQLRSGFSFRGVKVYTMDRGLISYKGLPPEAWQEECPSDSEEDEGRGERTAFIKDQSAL
Assay: furin cleavage Z-score vs untreated control; higher = more cleavage, active = 3.5 or more, inactive = 1 or less, 8 variable residues between constant flanks
Summary of the method: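 In 50 mM HEPES pH 7.5 with CaCl2 and NaCl, purified furin was incubated with bead-anchored 8-mer peptide–cDNA fusions at 1:10 enzyme:substrate in 0.01 ml. Incubation times were 7.5, 15 and 30 min. DNA set free by cleavage was adapter-tagged by PCR and sequenced, with read counts taken as abundance. Log counts relative to furin-free reactions, after lowess adjustment and median absolute deviation scaling, form the cleavage Z-score.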

| Sequence | furin cleavage Z-score (7.5 min) | furin cleavage Z-score (15 min) | furin cleavage Z-score (30 min) |
| --- | --- | --- | --- |
| B1 | -0.509 (inactive) | -1.63 (inactive) | -0.874 (inactive) |
| B2 | -0.7 (inactive) | -0.0853 (inactive) | 0.456 (inactive) |
| B3 | 0.0668 (inactive) | 0.0745 (inactive) | -0.647 (inactive) |
| B4 | -0.402 (inactive) | -1.77 (inactive) | -1.07 (inactive) |
| B5 | 0.169 (inactive) | -0.137 (inactive) | 0.14 (inactive) |
| B6 | -0.891 (inactive) | 0.888 (inactive) | -0.728 (inactive) |
| B7 | -1 (inactive) | -2.01 (inactive) | 0.965 (inactive) |
| B8 | 1.67 | 1.17 | 4.11 (active) |
| B9 | -0.476 (inactive) | 0.539 (inactive) | 1.62 |
| B10 | -0.69 (inactive) | -0.684 (inactive) | -0.181 (inactive) |
| B11 | 5.07 (active) | 6.2 (active) | 6.47 (active) |
| B12 | -1.63 (inactive) | -1.93 (inactive) | -0.453 (inactive) |
| B13 | 1.09 | 0.675 (inactive) | 1.32 |
| B14 | 1.34 | 0.175 (inactive) | 0.252 (inactive) |
| B15 | 2.25 | 3.3 | 4.96 (active) |
| B16 | -1.13 (inactive) | -1.31 (inactive) | -0.906 (inactive) |
| B17 | -0.752 (inactive) | 1.01 | 0.632 (inactive) |
| B18 | 3.12 | 6.07 (active) | 9.35 (active) |
| B19 | -0.36 (inactive) | -0.0198 (inactive) | -2.39 (inactive) |
| B20 | -0.161 (inactive) | 0.738 (inactive) | -0.272 (inactive) |
| B21 | -1.73 (inactive) | -1.12 (inactive) | 0.179 (inactive) |
| B22 | -0.56 (inactive) | -0.736 (inactive) | -0.826 (inactive) |
| B23 | -1.33 (inactive) | -0.417 (inactive) | 0.551 (inactive) |
| B24 | -1.37 (inactive) | -0.188 (inactive) | 2.73 |
| B25 | 1.59 | 3.75 (active) | 4.82 (active) |
| B26 | -0.759 (inactive) | -0.389 (inactive) | -0.211 (inactive) |
| B27 | 3.4 | 4.71 (active) | 4.58 (active) |
| B28 | 3.5 | 5.79 (active) | 6.5 (active) |
| B29 | -0.325 (inactive) | -0.579 (inactive) | 0.939 (inactive) |
